{"source": "PubChem BioAssay AID1051", "about": "(The Scripps Research Institute Molecular Screening Center, 2008)", "note": "Among all 99,000 compounds or so, about 340 (0.34%) were called active. This is one part of a sample in which actives are shown more often than they occur. A number with no mark means an inactive call. Cut-off read from the data, not from the text of the source: active = TR-FRET ratio above about 2300; inactive = the rest.", "data": [{"assay": "signal artefacts in PPARgamma/SRC-1 readout – biochemical, TR-FRET emission ratio, artefact control for PPARgamma SRC-1 recruitment agonists, primary screen (AID 1051)", "conditions": "TR-FRET detection artefact counter-screen, at 8 µM, hits give high values", "values": [{"smiles": "COc1cc(-n2c(=S)[nH]c3ccc(C)cc3c2=O)c(Cl)cc1Cl", "TR-FRET ratio": "2560 (active)"}, {"smiles": "CCOP(=O)(OCC)C(NC(=O)c1ccc(C)cc1)C(Cl)(Cl)Cl", "note": "(stereo not given)", "TR-FRET ratio": 1720}, {"smiles": "COc1ccc(C2N3CC(C)(C)CN23)cc1", "note": "(stereo not given)", "TR-FRET ratio": 1740}, {"smiles": "OCC#CC[N+]1(CC#Cc2ccccc2)CCCC1", "TR-FRET ratio": 1790}, {"smiles": "O=C1N=c2ccccc2=C/C1=C\\c1c(O)[nH]c(=S)[nH]c1=O", "TR-FRET ratio": 1870}]}]}
